Tau fibril FP – inhibitors of human tau fibril formation. P10636. K18 P301L tau heparin fibrillization, Alexa594 FP, 6 h. Potency, µM (top dose mostly 57.7 µM), without a hit: at the highest dose activity, negative = inhibition, most hits filed as inhibitors. 0.39% of 280,000 active. AID 1468; also: nearly all actives have a fitted effect of over 55% in size
Target sequence (P10636 561-689 P618L limits assumed): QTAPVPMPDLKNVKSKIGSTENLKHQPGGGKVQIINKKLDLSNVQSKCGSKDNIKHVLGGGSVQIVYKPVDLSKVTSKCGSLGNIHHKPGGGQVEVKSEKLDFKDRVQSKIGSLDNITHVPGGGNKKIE
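Heparin (20 uM) drove fibril formation of recombinant tau K18 P301L, 15 uM unlabeled with 0.24 uM Alexa 594 label, for 6 hr at 37 C in 100 mM sodium acetate pH 7. Fluorescence polarization (555/632 nm) read 1 hr after 30 uM ThT.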
Tau fluor counter – counter-screen for tau fibril formation inhibitors; tau K18 P301L Alexa594 fluorescence, heparin fibrillization; Potency, µM (doses to about 57.7 µM), for inactives: at the highest dose activity change, negative = decrease; 0.93% of 280,000 active; AID 1463; also: nearly all actives have a fitted effect of over 55% in size
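Human tau K18 P301L (15 uM unlabeled, 0.24 uM Alexa 594-labeled) in 100 mM sodium acetate pH 7 with 20 uM heparin, 6 hr at 37 C. ThT 30 uM added, 1 hr ambient; Alexa 594 FP and total fluorescence read at 555/632 nm.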
Tau fibril ThT – inhibitors of human tau fibril formation, thioflavin T binding | Potency, µM (doses to about 57.4 µM), for inactives: at the highest dose activity, negative = inhibition, most hits filed as inhibitors | recombinant tau K18 P301L, heparin-induced fibrillization, ThT fluorescence | AID 1460 | P10636 | 2.1% of 270,000 active; also: nearly all actives have a fitted effect of over 55% in size
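Using a mix of unlabeled (15 uM) and Alexa 594-labeled (0.24 uM) tau K18 P301L, heparin-triggered fibrillization over 6 hr at 37 C was scored by ThT fluorescence.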
HPGD block – blocks human HPGD enzyme activity | P15428 | purified HPGD, NADH fluorescence kinetic, PGE2 substrate | Potency, µM, inactives show top-dose activity change, negative = inhibition, most hits filed as inhibitors | 4.3% of 150,000 active | AID 894; active = well fitted inhibition curve with a large enough effect, not every such curve was filed as active; inconclusive = small, poorly fitted or top-dose-only effect, or another doubt; inactive = no such curve, though single readings can be large or run the other way
Target sequence (P15428 whole entry, looked up): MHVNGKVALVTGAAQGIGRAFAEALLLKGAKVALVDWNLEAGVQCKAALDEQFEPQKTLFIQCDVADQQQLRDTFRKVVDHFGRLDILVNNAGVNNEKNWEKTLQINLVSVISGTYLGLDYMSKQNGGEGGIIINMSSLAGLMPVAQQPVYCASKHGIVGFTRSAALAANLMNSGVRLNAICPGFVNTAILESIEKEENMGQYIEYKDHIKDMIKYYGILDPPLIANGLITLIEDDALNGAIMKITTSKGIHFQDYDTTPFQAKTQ
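NADH formation kinetics: reaction with 30 uM PGE2 and 1 mM NAD+ (final), 20 nM enzyme, Tris-HCl pH 8 with Tween 20, after 15 min compound preincubation at room temperature. Fluorescence change, last versus first of five reads.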
NPSR antag – blocks cAMP signaling of the human neuropeptide S receptor. Q6W5P4. CHO-NPSR cells, cAMP TR-FRET, antagonist mode. Potency, µM (series often up to 38.3 µM), without a hit: at the top dose activity change, negative = inhibition, hits mostly inhibitors. 1% of 220,000 active. AID 1461; also: nearly all actives have a fitted effect of over 50% in size
ALDH1A1 inh – inhibitors of human aldehyde dehydrogenase 1A1; AID 1030; 7.3% of 220,000 active; Potency, µM (highest dose often 75.3 µM), for the others: at the highest dose activity, negative = inhibition, actives largely listed as inhibitors; Purified ALDH1A1, NADH fluorescence, propionaldehyde substrate; active = well fitted inhibition curve with a large enough effect, not every such curve was filed as active; inconclusive = small, poorly fitted or top-dose-only effect, or another doubt; inactive = no such curve, though single readings can be large or run the other way;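 also: plate controls were no enzyme wells and a reference inhibitor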
* marks the source's active call; other numbers are inactive results; ? = inconclusive; nt = no result given; ! = repeats disagree; [ ] = another dose, or the depositor's remark. In the library only some 9.5% were active in any assay of this set; here they are far more common. Unless noted, calls follow the shape of the dose curve; as a rule, active = well fitted curve in the direction sought with a large enough effect; inconclusive = small, poorly fitted or top-dose-only effect, or another doubt; inactive = no such curve, though single readings can be large; an effect the other way counts as inactive or inconclusive. Unless noted, % is scaled to controls: 0 for no effect and ±100 for the full control effect; potency is read from the fitted curve at half-maximal effect.

SMILES	Tau fibril FP	Tau fluor counter	Tau fibril ThT	HPGD block	NPSR antag	ALDH1A1 inh
CC(=O)[C@H]1[C@H](C#N)CC2C3CC=C4C[C@@H](O)CCC4(C)C3CCC21C (some centres undefined)	1%	-10%	-11%	-3%	nt	-2%
c1ccc(N2CCN(c3ncnc4c3nc3n4CCCCC3)CC2)cc1	10%	-15%	?	nt	nt	nt
COc1ccc(N2C(=O)NC(=O)/C(=C/c3ccc(N4CCOCC4)cc3)C2=O)cc1	-6%	-12%	?	nt	-14%	10µM*
Cc1cccc(-n2c(/C=C/c3c[nH]c4ccccc34)nc3ccccc3c2=O)c1	1%	4µM*[quencher]	?	nt	nt	nt
CC(=O)c1ccc(NC(=O)CSc2nc(=O)cc(N)n2-c2ccccc2)cc1	6%	-14%	?	nt	3%	-2%
COP(=O)(OC)[C@@H](O)C(Cl)(Cl)Cl	nt	nt	nt	-10%	nt	7%[20.9 µM]
N[C@@H](CCl)C(=O)O	3%	-1%	-7%	-13%	-8%[46.1 µM]	?
O=C(NCCSc1c(-c2ccc(F)cc2)[nH]c2ccccc12)c1ccc(S(=O)(=O)N2CCOCC2)cc1	-5%	4.5µM*[quencher]	-1%	nt	nt	nt
O=C(Nc1ccc(Br)cc1)c1ccc(F)c(S(=O)(=O)N2CCCc3ccccc32)c1	16µM*	7.1µM*[quencher]	-1%	nt	nt	nt
N#CC(C#N)=Cc1cc(O)c(O)c(O)c1	22µM*!	?	13µM*!	?	?	28µM*
C=CCN1CC[C@]23c4c5ccc(O)c4O[C@@H]2/C(=N/N=C2\CC[C@@]4(O)C6Cc7ccc(O)c8c7[C@@]4(CCN6CC=C)[C@@H]2O8)CC[C@@]3(O)C1C5	-10%	-11%	-14%	8%	?	-8%
CN1CCN(C(=O)COc2ccc(S(=O)(=O)N(C)Cc3ccccc3)cc2)CC1	4%	-1%	-5%	14µM*	5%[46.1 µM]	?
CC(=O)[O][Hg][c]1ccccc1	?	?	?	0.25µM*	nt	0.63µM*
c1ccc2sc(C3(NCC4CC4)CCCCC3)cc2c1	-9%	-12%	-8%	nt	nt	5%
C=CCN1C(=O)/C(=C/c2ccc(N3CCOCC3)o2)C(=O)NC1=S	-1%	3%	0%	28µM*	-15%	-6%
Cc1ccc(Cn2cccc(C(=O)Nc3nnc(C)s3)c2=O)cc1	-5%	-9%	?	nt	nt	nt
CCN1C(=O)C(=C/C=C/c2ccco2)C(=O)N(CC)C1=S	?	-13%	16µM*	11µM*	-8%[46.1 µM]	1.3µM*
CC(C)c1ccc(C(O)(C(=O)O)c2ccc(C(C)C)cc2)cc1	nt	nt	nt	-1%	nt	6%[13.5 µM]
O=C1NC(=O)N(Cc2ccco2)C(=O)/C1=C\c1cccn1CCOc1ccc(Cl)cc1	-15%	?	?	-22%	?	-3%
COC(=O)CCC(=O)Nc1sc(Cc2ccccc2)c(C)c1C(N)=O	?	-2%	?	nt	-15%	2µM*
CC(=O)OC1CCC2(C)C3=C(CCC2C1(C)C)[C@]1(C)CCC(C(C)CCC=C(C)C)[C@]1(C)CC3 (some centres undefined)	-16%	-14%	?	-6%	nt	?
Cc1cccc(Cn2cccc(C(=O)Nc3nnc(C)s3)c2=O)c1	-7%	-11%	-8%	nt	nt	nt
CS(=O)(=O)c1ncc(Cl)c(C(=O)Nc2c(C(=O)Nc3ccccc3)oc3ccccc23)n1	-7%	-28%	8.9µM*	nt	nt	nt
N#CCCCC[N+]12CN3CN(CN(C3)C1)C2	nt	nt	nt	1%	nt	2%[13.5 µM]
[N-]=[N+]=CC(=O)OCC(N)C(=O)O (centres undefined)	1%	-4%	-6%	1%	nt	-6%
SMILES	Tau fibril FP	Tau fluor counter	Tau fibril ThT	HPGD block	NPSR antag	ALDH1A1 inh
COc1ccc(/C=C2/C(=O)N(Cc3ccco3)C(=O)N(C(C)C)C2=O)cc1	?	-12%	18µM*	22µM*	3%	4µM*
CCCc1cc2c(n1CCO)C(C)C1CN(C(=O)c3ccccc3)C(C)(C(=O)OC)C21 (centres undefined)	-5%	-4%	-18%	-13%	nt	6%
O=C(O)CN1CCN(CC(=O)O)CC(=O)[O][Hg][O]C(=O)C1	nt	nt	nt	0.04µM*	nt	1.6µM*
COc1ccc(Br)cc1C1SCC(=O)Nc2c1c(C)nn2-c1ccccc1C (centres undefined)	?	-20%	2%	nt	nt	nt
C1CCOC1	nt	nt	nt	-3%	nt	?
CN1C(=O)C(=Cc2ccc(N3CCCCCC3)cc2)C(=O)N(C)C1=O	2%	-8%	?	nt	5%	0.11µM*
CC[C@@H]1/C=C/C=C/C[C@H](C)[C@@H](O)[C@](C)(O)C(=O)[C@H](C)[C@@H](O)[C@H](C)C(=O)[C@H](C)[C@@H](O)[C@H](C)/C=C/C(=O)O[C@H]2[C@@H](C)[C@@H](CC1)O[C@@]1(CC[C@@H](C)[C@@H](C[C@H](C)O)O1)[C@@H]2C	-7%	-16%	?	nt	nt	?
Nc1cc(Cl)c2nonc2c1[N+](=O)[O-]	-11%	?	11µM*	?	-37%	20µM*
COCCN1C(=O)NC(=O)/C(=C\c2ccc(F)cc2)C1=O	?	-4%	?	nt	1%	10%
CCC(=NCc1cccnc1)c1c(O)n(Cc2ccccc2)c(=O)[nH]c1=O	-5%	-11%	-13%	16µM*	-11%[46.1 µM]	?
c1ccc2c(c1)OC[C@@H](C1=NCCN1)O2	-14%	-16%	?	1%	nt	-8%
CCC(C)=O	nt	nt	nt	-13%	nt	?
COc1ccc(C)cc1NC(=O)c1cccn(Cc2cccc([N+](=O)[O-])c2)c1=O	-21%	-28%	-4%	nt	nt	nt
Nc1c(C(=O)NCc2ccco2)c2nc3ccccc3nc2n1Cc1ccc(F)cc1	?	?	?	?	10µM*	?
C=CCN1C(=O)NC(=O)/C(=C/c2cc3c4c(c2)CCCN4CCC3)C1=O	?	-29%	18µM*	14µM*	-6%	0.89µM*
Cc1ccc2cc3c(ccc4ccccc43)c3c2c1CC3	?	-25%	16µM*	nt	nt	?
COc1ccc(N2CC(C(=O)NCc3ccco3)CC2=O)cc1 (centres undefined)	-2%	-12%	0%	nt	-3%	25µM*
COc1ccc([N+](=O)[O-])cc1CSc1ccccn1	-13%	-24%	-7%	nt	-14%	?
C=CCN1C(=O)NC(=O)/C(=C/c2cnc(SC)nc2)C1=O	?	-24%	?	-4%	?	1%
Cc1ccc(-n2c(=O)[nH]c3ccc(Br)cc3c2=O)cc1	9%	-10%	-12%	nt	nt	nt
O=C(CCn1c(=O)oc2ccccc21)N1CCN(C(c2ccccc2)c2ccccc2)CC1	-4%	-5%	-5%	-19%	?	18µM*

Source: PubChem
